Records with an inconclusive call do not appear. Where a call stands in place of a potency, no number is given. Active and inactive are the calls of the source. The call rests on the fitted dose curve.
Potency means the concentration at half of the fitted maximal effect.

Chain of D(2) dopamine receptor (Homo sapiens) (P14416 whole entry, looked up): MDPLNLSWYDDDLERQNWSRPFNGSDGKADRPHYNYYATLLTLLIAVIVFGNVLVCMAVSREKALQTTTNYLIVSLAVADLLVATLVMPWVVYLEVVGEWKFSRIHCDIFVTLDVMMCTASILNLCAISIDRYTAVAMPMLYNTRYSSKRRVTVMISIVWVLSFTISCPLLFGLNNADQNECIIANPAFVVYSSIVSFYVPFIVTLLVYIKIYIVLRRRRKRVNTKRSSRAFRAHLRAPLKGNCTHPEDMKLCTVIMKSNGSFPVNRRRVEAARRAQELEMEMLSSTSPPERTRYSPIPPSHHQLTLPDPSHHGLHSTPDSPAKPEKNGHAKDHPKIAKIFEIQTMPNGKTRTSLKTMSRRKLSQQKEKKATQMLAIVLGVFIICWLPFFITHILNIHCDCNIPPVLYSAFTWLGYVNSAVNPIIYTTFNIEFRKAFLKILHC

This assay addresses D(2) dopamine receptor (Homo sapiens) (UniProt P14416). Briefly: Dopamine D2 receptor (DRD2) small molecule agonists, cell-based qHTS assay (AID 1963594). Further: nearly all actives have a fitted effect of over 35% in size. To be noted: HEK293-DRD2 cAMP HTRF, agonist mode, 30 min; series mostly up to 92.4 µM. The source says: National Center for Advancing Translational Sciences [NCATS]
Division of Preclinical Innovation [DPI]
U.S. Environmental Protection Agency [EPA]
National Institutes of Environmental Health Sciences [NIEHS]
National Toxicology Program [NTP]
U.S. Food and Drug Administration [FDA]
DRD2 is the D2 subtype of the dopamine receptor, which is coupled to Gi subtype of G protein-coupled receptor. This G protein-coupled receptor inhibits adenylyl cyclase activity. The DRD2-HEK293 cell line stably expressing D2 dopamine receptor can be used for screening agonists and antagonists of interactions between D2 and its ligands. The Hek293-DRD2 cAMP assay is based on HTRF technology. It measures changes of cAMP accumulation in response to Gi coupled GPCR activation or inhibition.
Tox21 Assay Protocol Summary:
DRD2-Hek293 cells were dispensed at 600 cells/3uL/well in 1536-well white plates using a Multidrop Dispenser. After the assay plates were incubated at a 37 C/5% CO2 incubator for 24 h, 1 uL of Ro20-1724 at final concentration of 0.1 mM was transferred to the assay plate by a Flying Reagent Dispenser. Following Ro20-1724 addition, 23 nL of compound dissolved in DMSO, positive controls or DMSO only was added to the assay plates via Wako pintool station. The assay plates were incubated at room temperature for 10 min. Next, 1 uL of NKH477 at 200nM was added into the plates. After the assay plates were incubated at room temperature for an additional 30 min, 2.5 ul/well of cAMP-d2 and 2.5 ul/well of anti-cAMP-cryptate were added respectively into the assay plates using a Flying Reagent Dispenser. The plates were incubated at room temperature for 1 h. The fluorescence intensity in the plates was measured at 340 nm excitation and 665 & 620 nm emission by an Envision plate reader.
For orientation: In qHTS, concentration-response curves come from the screen itself.
For `CCCCCCCCCCCCCCBr`, the Potency result is “inactive”. In the case of `O=C(O)CC(C(=O)O)S(=O)(=O)O` (stereo not given) it was “inactive”. With `Cc1ncc(CO)c(C=O)c1O` the entry was “inactive”; with `CC(C)=CCC/C(C)=C\C#N`, “inactive”; with `CC(C)CC(C)CC(C)CC(C)COC(=O)c1ccccc1C(=O)OCC(C)CC(C)CC(C)CC(C)C` (stereo not given), “inactive”.

For the compound `CC/C=C\CC/C=C/C(OCC)OCC`, the Potency entry is “inactive”. In the case of `COc1ccc(C(=O)Nc2nc3ccccc3c(NCc3ccccc3)c2C#N)cc1` it was “inactive”. For `C[C@@H]1[C@H](O)[C@@H](C)/C=C/C=C\C=C\C=C\C=C\C=C\C=C\[C@H](O[C@@H]2O[C@H](C)[C@@H](O)[C@H](N)[C@@H]2O)C[C@@H]2O[C@](O)(C[C@@H](O)C[C@@H](O)[C@H](O)CC[C@@H](O)C[C@@H](O)CC(=O)O[C@H]1C)C[C@H](O)[C@H]2C(=O)O` (stereo in doubt), the Potency result was “inactive”. In the case of `BrC(Br)C(Br)Br`, the Potency entry was “inactive”. On to `CN1C[C@H](C(=O)N[C@]2(C)O[C@@]3(O)[C@@H]4CCCN4C(=O)[C@H](Cc4ccccc4)N3C2=O)C[C@@H]2c3cccc4[nH]cc(c34)C[C@H]21`, for which the Potency is 22 nM (active). In the case of `Oc1ccc2c(c1)CCC2` it was “inactive”; in that of `NC(=O)C1(N2CCCCC2)CCN(CCCC(=O)c2ccc(F)cc2)CC1`, “inactive”. In the case of `Nc1ccnc(=O)[nH]1` it was “inactive”; in that of `CC/C=C(\C)C=O`, “inactive”. Turning to `NS(=O)(=O)c1cc(C2(O)NC(=O)c3ccccc32)ccc1Cl` (stereo not given), the Potency entry is “inactive”. For `CC(C)(C)c1cc(C=O)cc(C(C)(C)C)c1O`, the Potency entry was “inactive”. In the case of `COc1ccc([C@@H]2Sc3ccccc3NC(=O)[C@@H]2O)cc1` it was “inactive”. With `COc1cc(O)cc(O)c1`, the Potency entry is “inactive”. In the case of `O=c1cc(-c2ccccc2)oc2ccc3ccccc3c12`, the Potency entry was “inactive”.

`Cc1c(Cn2ccnc2)c2ccccc2n1CCC(=O)O`: the Potency entry is “inactive”. As for `Cc1c(C)c2c(c(C)c1OC(=O)CCC(=O)OCCO)CC[C@@](C)(CCC[C@H](C)CCC[C@H](C)CCCC(C)C)O2`, the Potency result is “inactive”. In the case of `CCNC(=O)N1CCN(CCCC(c2ccc(F)cc2)c2ccc(F)cc2)CC1` it was “inactive”. For the compound `O=C1CCCc2c(O)cccc21`, the Potency entry was “inactive”. With `Cc1ccsc1/C=C/C1=NCCCN1C`, the Potency entry was “inactive”. In the case of `CN(C)CCOCCN(C)CCO`, the Potency entry was “inactive”. In the case of `O=S(=O)(O)c1ccc(Cl)cc1` it was “inactive”.

Regarding `Nc1ccc(F)c([N+](=O)[O-])c1`, the Potency entry was “inactive”. With `CCC1CCC(CCC(=O)O)C1` (stereo not given), the Potency entry is “inactive”. In the case of `CC1CC(C)C(=O)C1=O` (stereo not given) it was “inactive”. In the case of `C[Si]1(C)O[Si](C)(C)O[Si](C)(C)O1` it was “inactive”; in that of `CCCCCCC(=O)OCC`, “inactive”; in that of `CC/C=C\CCOC(C)=O`, “inactive”.

Take `O=C1c2ccccc2S(=O)(=O)N1CCCCN1CCN(c2ncccn2)CC1`: the Potency is 2760 nM (active).

For the compound `CCOC(=O)CCCCCCCCC(=O)OCC`, the Potency result is “inactive”. Take `CC(C)SCc1ccco1`: the Potency result was “inactive”. As to `CC(CC1c2ccccc2CCc2ccccc21)CN(C)C` (stereo not given), the Potency result is “inactive”. With `c1ccc(CN(CC2=NCCN2)c2ccccc2)cc1` the entry was “inactive”.

Take `CCN(CC)CCNC(=O)c1cc(S(C)(=O)=O)ccc1OC`: the Potency result is “inactive”.

As for `O=C(CO)[C@@H](O)[C@H](O)[C@H](O)CO`, the Potency result was “inactive”. With `CC(=O)OCC(C)C` the entry was “inactive”.

The record behind these values is PubChem BioAssay (Tox21).
